Screening data from PubChem BioAssay.
TIM10 inh: inhibits growth of TIM10 yeast strain; S. cerevisiae TIM10 strain growth, BacTiter-Glo luminescence, 24 h; 330,000 compounds, 1.4% hits; AID 463195; inhibition, % at 10 µM;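 active means inhibition of 40% or more at the single tested concentration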;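 further: wild-type TIM10 isogenic control strain grown at permissive 25 °C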
PfHsp90 set2: reduces growth (ATP signal) of yeast expressing P. falciparum Hsp90 | inhibition, % at 9.4 µM | S. cerevisiae expressing PfHsp90, BacTiter-Glo ATP, 48 h; yeast lacking PDR1 and PDR3 efflux regulators | 310,000 compounds, 0.32% hits;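 active means every replicate shows inhibition above about 80%, whatever the replicate mean, limit read from the data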;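 further: 0% = DMSO neutral controls and 100% = 20 µM radicicol positive controls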
tim23-1 inh: inhibits growth of tim23-1 mutant yeast | S. cerevisiae tim23-1 growth, BacTiter-Glo luminescence, 24 h | inhibition, % at 20 µM | 330,000 compounds, 1.3% hits;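 active means growth inhibition of the mutant yeast at or above 50%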;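 further: temperature-sensitive mutant grown at 25 °C; plate controls were DMSO-treated mutant yeast for no effect and medium wells lacking yeast for full effect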
SKKanGAS inh: blocks kanamycin growth of S. pyogenes SKKanGAS strain; BacTiter-Glo, 6 h; inhibition, % at 7.5 µM; 300,000 compounds, 1.3% hits; AID 1662;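 active means mean replicate score, as percent of positive control median, at least 50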;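 further: strain carries kanamycin resistance gene driven by streptokinase promoter and grows in 40 µg/ml kanamycin; loss of luminescence reflects streptokinase promoter inhibition or plain growth inhibition; 0% = median of DMSO wells and 100% = positive control at its reference dose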
Calb FLC: affects C. albicans growth with fluconazole | C. albicans CaCi-2 (fluconazole-resistant clinical isolate) + fluconazole, Alamar Blue growth, 48 h | growth inhibition, % (test concentration not listed) | 300,000 compounds, 0.57% hits | AID 1979;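 active means growth inhibition above about 58% in most replicates, limit read from the data, passing the limit was not always enough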;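 further: all wells also contain fluconazole at 8 µg/ml as a sub-toxic cotreatment; 0% = median of DMSO wells and 100% = median of geldanamycin control wells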
tim10-1 inh: inhibits growth of tim10-1 mutant yeast; S. cerevisiae tim10-1 ts strain growth, BacTiter-Glo, 24 h; inhibition, % at 20 µM; 330,000 compounds, 2.2% hits; AID 463190;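 active means inhibition of at least 40%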;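 further: mutant grown at 25 °C; 0% = DMSO wells with yeast and 100% = wells holding no yeast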
Starred values were filed as active, the others as inactive; ? = inconclusive; . = no result shown; + = active, no number. Most compounds without a hit are left out; they make up all but 4.7% or so of the library.

SMILES	TIM10 inh	PfHsp90 set2	tim23-1 inh	SKKanGAS inh	Calb FLC	tim10-1 inh
C=CC[C@H](CC(=O)OC(C)(C)C)C(=O)OC[C@@H]1CCCN1C(=O)[C@@H](CC=C)CC(=O)NCCO	2	-1	5	.	.	0
O=C(CCn1cnc(-c2ccccc2)c1-c1ccccc1)N/N=C/c1ccccc1O	22	-3	17	76*	13	39
N/C(=N/OC(=O)c1ccccc1Cl)c1nonc1N	17	58	22	34	-16	24
CN(CC(=O)Nc1ccccc1Cl)C(=O)CCc1nc2ccccc2c(=O)[nH]1	-1	.	-5	-3	6	2
CN(C(=O)c1cccc(NC(=O)Cc2cccc(NC(=O)C3CCCN(C(=O)C4CCC4)C3)c2)c1)C1CCC1 (stereo unspecified)	.	-6	.	.	.	.
O=c1nc(/C=C/c2cc([N+](=O)[O-])ccc2Cl)cc(C(F)(F)F)[nH]1	12	.	21	4	89*	24
CCOC(=O)c1nnn(-c2ccccc2)c1C	7	-10	11	-5	39	10
CCOC(=O)c1sc(NC(=O)Nc2ccc(Cl)cc2)cc1C	7	-4	4	81*	-12	12
CCOc1cc([N+](=O)[O-])cc(/C=N/NC(=O)c2c(-c3ccccc3)noc2C)c1O	-28	-40	10	92*	0	29
Cc1nn(-c2ccc(Cl)cc2)c(Cl)c1/C=N/NC(=O)c1ccc(NS(=O)(=O)c2cccs2)cc1	15	-15	11	63*	5	-5
CC(=O)Nc1nc2ccccc2n1Cc1ccc(Cl)cc1	17	6	19	64*	0	23
O=C(COC(=O)/C=C/c1ccc(F)cc1)Nc1ccc(S(=O)(=O)N2CCOCC2)cc1	16	-2	31	.	.	17
O=S(=O)(O)c1cc(O)c2c(O)c(N=Nc3cc(Cl)ccc3O)c(S(=O)(=O)O)cc2c1	23	19	31	34	85*	32
Cc1ccc(C)c(OCC(=O)O/N=C(\N)c2cccc([N+](=O)[O-])c2)c1	22	-6	28	-5	5	31
Cc1cccc(NC2=NC(=S)N(c3cccc(C(=O)O)c3)C23CCCCC3)c1	12	12	10	-15	104*	9
Cn1c(=O)c2sc3c(c2n(CC(=O)Nc2ccccc2)c1=O)COC(C)(C)C3	-5	-17	11	-6	7	18
CCOc1ccccc1-n1c(SC(C)C(=O)NCC2CCCO2)nc2ccccc2c1=O (stereo unspecified)	3	1	6	.	.	17
COc1cc(/C=C/c2ccc3cccc(OC)c3n2)c(O)c([N+](=O)[O-])c1	21	-2	19	2	4	20
CN1c2ccccc2-c2nc3ccccc3n2C1c1ccncc1 (stereo unspecified)	19	11	9	-1	0	2
CCN(CC)C(=O)N1CCN(S(=O)(=O)c2ccc(C)cc2)CC1	2	.	14	0	1	15
COc1cc(C(C)=NNC(=O)c2ccncc2)ccc1O	.	0	.	.	.	.
Cc1ccc(C(=O)NNC2=Nc3cccc4cccc2c34)cc1	-20	-116	-10	58*	24	-18
COc1ccc(C2=CC3=C(Br)C(=O)C(C)(OC(=O)c4ccco4)C(=O)C3=CO2)cc1 (stereo unspecified)	15	+	36	10	-11	31
CC(CCc1ccccc1)NC(=O)C(=O)c1c[nH]c2ccccc12 (stereo unspecified)	4	2	41	-8	-4	13
Nc1nccc(SCc2ccccc2)n1	.	-3	.	.	.	.
SMILES	TIM10 inh	PfHsp90 set2	tim23-1 inh	SKKanGAS inh	Calb FLC	tim10-1 inh
CCCOc1ccc(N2C(=O)CC(N3CCC(C(=O)OCC)CC3)C2=O)cc1 (stereo unspecified)	38	105*	38	13	-3	39
CCCCc1ccc(N2C(=NC(=O)C3CCCO3)SC3CS(=O)(=O)CC32)cc1 (stereo unspecified)	7	6	-2	-2	-3	-3
COc1ccc(-c2nnc(NC(=O)c3ccc(S(=O)(=O)N4CCCc5ccccc54)cc3)o2)cc1	17	17	-1	94*	101*	38
Cc1cccc(Nc2nnc(-c3ccc(N4CCOCC4)c([N+](=O)[O-])c3)c3ccccc23)c1	23	11	26	59*	5	20
N#Cc1ccccc1NC(=O)COC(=O)c1ccc(F)cc1F	-13	20	19	-2	3	7
COc1ccc(OC)c(NC(=O)Nc2ccc(O)c3ccccc23)c1	1	108*	-31	37	2	-2
N#CCCn1cc(C(=O)CN2C(=O)C(=O)N(C3CCCC3)C2=O)c2ccccc21	5	.	16	.	.	6
CCOC(=O)COc1ccc2ccccc2c1/C=C/[N+](=O)[O-]	.	104*	.	11	66	.
CC1(C)N=C(N)NC(Nc2ccccc2)=N1	-1	-2	0	64*	-20	6
C/C(=N\NC(=O)CSc1nc(C)[nH]c1[N+](=O)[O-])c1ccc(F)cc1	7	1	11	56*	-6	3
Cc1cc(C(=O)Nc2ccc3ccccc3c2)c(C)o1	15	-8	37	-7	-25	-31
COc1cccc(-c2coc3c(C)c4oc(=O)c(CCC(=O)O)c(C)c4cc23)c1	14	-35	12	51*	?	0
CCCc1nc2ccccc2c(=O)n1NC(=O)c1c(O)c2cccc3c2n(c1=O)CCC3	1	-10	11	73*	5	-15
Oc1ccc(Br)cc1/C=N/NC(=S)NCCc1ccccc1	35	13	26	90*	-10	29
O=C(Cn1nnc(-c2ccccc2)n1)N/N=C/c1cccc([N+](=O)[O-])c1O	-2	-1	5	90*	-3	8
CC(C)C1C(c2ccccc2)NC(c2ccccc2)CC1(O)c1ccc(F)cc1 (stereo unspecified)	18	-8	13	6	5	13
CC(C)C[C@@H](CO)NS(=O)(=O)c1c(F)cccc1F	.	-33	.	.	.	.
C/C(=N\Nc1nc2ccccc2[nH]1)c1ccc2c(c1)OCO2	-1	-7	16	58*	-3	-48
CC1CCCC(NC(=O)CSc2nnc(C(F)(F)F)n2C)C1C (stereo unspecified)	4	-15	-5	.	.	7
Cc1cccc(C(=O)NC(=S)NNC(=O)COc2c(C)cccc2C)c1	6	-7	-22	107*	49	-1
CCC(=O)NC(c1ccc(OC)c(OC)c1)c1cc(Cl)c2cccnc2c1O (stereo unspecified)	.	-35	.	56*	3	.
